Measured values published in PubChem BioAssay AID488890 (Southern Research Specialized Biocontainment Screening …, 2010).
Out of some 320,000 compounds screened, about 1,300 (0.41%) were called active. Roughly 3% stayed inconclusive and do not appear here. How the calls were made is not given here. A selection follows. Entries with a potency or affinity are not part of this list.

Experiment: growth inhibition of non-replicating M. tuberculosis (AID 488890);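 further: plate controls were DMSO cells for no effect and high antibiotic wells for full effect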
Conditions: Mycobacterium tuberculosis non-replicating, at 25 µM, stronger effect = higher value

With `C/C(CC(=O)Nc1ccc(Cl)cc1Cl)=N\NC(=O)c1ccco1` as the compound, how does the inhibition read?
Its inhibition is 62.2%.

Which inhibition does the source give for `Cc1c2ccccc2nc2c(F)c(NC(C)C)c(F)c(F)c12` here?
Its inhibition is 25.6%.

For `Cc1c2ccccc2nc2c(F)c(N(C)C)c(F)c(F)c12`, which inhibition is on record?
The inhibition was 67.8%.

For `CCCn1c(NC(=O)c2cccc(S(=O)(=O)N3CCCC3)c2)nc2ccccc21`, which inhibition is on record?
Its inhibition is 12.3%.

Which inhibition does the source give for `Cc1[nH][nH]c(=O)c1N=Nc1ccccc1Cl` here?
The inhibition was 2.18%.

For `Cc1[nH]n(S(=O)(=O)c2ccccc2)c(=O)c1N=Nc1cccc(Cl)c1`, which inhibition is on record?
The inhibition was 70.6%.

For `C#CCOCCOCCOCCNc1nc(N2CCN(C(=O)[C@H](CCC(=O)O)n3cc([C@@H](N)[C@H](C)CC)nn3)CC2)nc(N2CCN(C(=O)[C@H](CCCCN)n3cc([C@@H](N)CC(N)=O)nn3)CC2)n1`, which inhibition is on record?
The inhibition was -0.95%.

For `CCOC(=O)Cn1c(=O)cc(C)c2cccc(C)c21`, which inhibition is on record?
The inhibition was 78.8%.

Which inhibition does the source give for `Cc1cccc2c(=O)c(Br)c(C)n(Cc3ccccc3)c12` here?
Its inhibition is -19.5%.

With `CC(NC(=S)NC(=O)c1ccccc1)c1ccccc1` (centres undefined) as the compound, how does the inhibition read?
The inhibition was 38.7%.

For `COc1ccc(OC)c(C2Nc3ccccc3NC3=C2C(=O)CC(C)(C)C3)c1` (centres undefined), which inhibition is on record?
The inhibition was 3.61%.

Which inhibition does the source give for `Cc1ccc(C)c(NC(=O)CN(C)C(=O)C2=NNC(=O)CC2)c1` here?
The inhibition was 10.7%.

With `NS(=O)(=O)c1ccc(NC(=O)COC(=O)c2cc(Cl)ccc2[N+](=O)[O-])cc1` as the compound, how does the inhibition read?
Its inhibition is 16.2%.

Which inhibition does the source give for `CC(C)(C)NC(=O)COC(=O)c1cc(Cl)ccc1[N+](=O)[O-]` here?
Its inhibition is 70.2%.

Which inhibition does the source give for `O=C(C1=C(O)C(=O)N(CCCn2ccnc2)C1c1ccc(F)cc1)c1ccco1` (centres undefined) here?
The inhibition was 1.68%.

Which inhibition does the source give for `CC(C)(C)NS(=O)(=O)c1ccc(NC(=O)C2CC(=O)N(CCc3ccc(F)cc3)C2)cc1` (centres undefined) here?
The inhibition was 6.94%.

For `COc1ccc(CCN2CC(C(=O)NCC3(O)CCCCC3)CCC2=O)cc1` (centres undefined), which inhibition is on record?
Its inhibition is -4.96%.

Which inhibition does the source give for `Cc1cc(OC2CCCCC2)nc(NCc2ccccc2)n1` here?
The inhibition was 29.8%.

For `Cc1cc(N2CCOCC2)nc(NCc2ccccc2)n1`, which inhibition is on record?
Its inhibition is 15.7%.

For `Cc1cc(Nc2ccccc2)nc(NCc2ccccc2)n1`, which inhibition is on record?
The inhibition was 69.7%.

Which inhibition does the source give for `Cc1cc(N2CCN(c3ccccc3)CC2)nc(NCc2ccccc2)n1` here?
Its inhibition is 36.7%.

With `Cc1ccc(SCCC(=O)OCC(=O)Nc2ccc(C(N)=O)cc2)cc1` as the compound, how does the inhibition read?
The inhibition was -4.28%.

With `COc1cc(S(=O)(=O)Nc2ccncc2)ccc1F` as the compound, how does the inhibition read?
The inhibition was -1.45%.

For `COc1cccc(Nc2nc3cc(OC)ccc3cc2C#N)c1`, which inhibition is on record?
Its inhibition is 2.07%.

With `O=C(Nc1nn[nH]n1)c1cc(-c2ccc(Cl)c(Cl)c2Cl)nc2ccccc12` as the compound, how does the inhibition read?
Its inhibition is 28.1%.

Which inhibition does the source give for `Cc1cc2[nH]c(=O)c(=O)[nH]c2cc1S(=O)(=O)N(C)C1CCCCC1` here?
The inhibition was 13.6%.

Which inhibition does the source give for `CC(C)OC(=O)CCCN1C(=O)c2ccc(N)cc2C1=O` here?
The inhibition was -10.2%.

With `O=C(O)CN1C(=O)CSC1=S` as the compound, how does the inhibition read?
The inhibition was -1.21%.

With `COC(=O)C1=C(C)NC(C)=C(C(=O)OC)C1C(=O)OC1CCCCC1=O` (centres undefined) as the compound, how does the inhibition read?
The inhibition was -9.56%.
